Bioassay records from PubChem.
Hits are enriched below; roughly 1.3% of the tested compounds scored in any of these assays.
GALR2 antag = GALR2 antagonists in receptor-expressing cells, primary screen | Galanin receptor type 2 (Homo sapiens), O43603 | antagonist mode | inhibition, % at 4 µM | hit rate 0.39% among 140,000; in the data active means inhibition above about 27%;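 further: cells stimulated with galanin 1-16 at roughly its EC80; 0% = agonist challenge control and 100% = basal control without agonist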
Target sequence (O43603 whole entry, looked up): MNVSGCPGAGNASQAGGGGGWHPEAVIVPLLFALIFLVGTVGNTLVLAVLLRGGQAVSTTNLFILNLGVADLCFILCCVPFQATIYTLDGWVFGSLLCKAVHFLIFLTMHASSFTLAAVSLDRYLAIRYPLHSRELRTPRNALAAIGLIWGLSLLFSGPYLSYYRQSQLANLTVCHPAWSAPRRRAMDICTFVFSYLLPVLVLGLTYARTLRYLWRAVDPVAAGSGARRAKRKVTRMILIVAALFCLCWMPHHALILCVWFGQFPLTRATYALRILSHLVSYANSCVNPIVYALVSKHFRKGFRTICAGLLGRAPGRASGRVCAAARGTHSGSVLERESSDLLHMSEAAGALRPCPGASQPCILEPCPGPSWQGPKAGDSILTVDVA
Phagocyt inh = inhibitors of macrophage phagocytosis, primary screen, imaging, J774A.1 cells, IgG beads | AID 1029, 2008 | inhibition, % at 5 µM | J774A.1 macrophage IgG-bead phagocytosis | hit rate 0.07% among 110,000;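 active means inhibition above the mean of the plate negative controls plus 5 SD, cut at about 13% in these data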;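 further: phagocytic index as fraction of beads internalized from green versus red external bead signal; plate controls were DMSO negative control for no effect and cytochalasin-D positive control for full effect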
S1P2 ag = S1P2 receptor agonists, primary screen, cell-based | Sphingosine 1-phosphate receptor 2 (Homo sapiens), O95136 | activation, % at 4.5 µM | S1P2-expressing cell line, agonist reporter read-out | hit rate 0.46% among 97,000; in the data active means activation above about 16%;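 further: 0% = vehicle low control and 100% = maximal reference agonist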
GALR2 agonist = GALR2 receptor agonists, primary screen, cell-based | hit rate 0.48% among 140,000 | activation, % (concentration not given with the values) | GALR2-expressing cells, agonist activation read-out | Galanin receptor type 2 (Homo sapiens), O43603 | AID 803, 2007; in the data active means activation above about 5%, passing the limit was not always enough;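 further: 0% = vehicle buffer wells and 100% = reference agonist at full effect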
S1P2 blocker = human S1P2 receptor antagonists, primary screen, cell-based | inhibition, % at 5 µM | hit rate 0.21% among 97,000 | cell-based S1P2 antagonist assay, inhibition at 5 uM | Sphingosine 1-phosphate receptor 2 (Homo sapiens), O95136; in the data active means inhibition above about 45%;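 further: CRE beta-lactamase reporter cells expressing human S1P2 stimulated with S1P; 0% = agonist at EC80 alone and 100% = agonist plus reference antagonist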
* marks the source's active call; other numbers are inactive results; / = no result shown; [ ] = dose if it differs, or a comment.

SMILES | GALR2 antag | Phagocyt inh | S1P2 ag | GALR2 agonist | S1P2 blocker
COC(=O)c1c(C)[nH]c(C(=O)/C=C/c2cccc(Cl)c2)c1C | -1 | -4 | / | 1 | /
Cc1sc2nc(SCc3nc4ccccc4[nH]3)n(Cc3ccco3)c(=O)c2c1C | 8 | 0 | 17* | -2 | -32
CCOC(=O)c1cc(C)nn1-c1nc(Cl)cc(OC)n1 | 3 | 3 | / | 0 | /
CCOC(CNC(=O)c1cccn2c(=O)c3cc(Cl)ccc3nc12)OCC | -8 | 1 | -1 | -2 | -20
Cc1cc(SCC#N)n2nc(C)c(-c3ccccc3)c2n1 | -6 | 0 | 16* | -1 | -33
CC(C)Cn1c(N)c(C(=O)CSc2ccc3c(c2)OCCO3)c(=O)n(C)c1=O | 11 | / | -3 | -2 | 54*
O=C(OCc1nc2ccc(Cl)cc2n1CCO)c1ccccc1 | 6 | -5 | / | -2 | /
CCOC(=O)c1sc2nc(C3CC3)cc(-c3ccc(F)cc3)c2c1N | -7 | -1 | 38* | -1 | -16
CCC(=O)N(Cc1c(C)nn(-c2ccccc2)c1Cl)c1ccc(Cl)cc1 | -2 | -6 | / | 0 | /
CC(O)C1C(=O)OC2(C)CC(C)(C)NC(=S)N12 (stereo not given) | 24 | / | 44* | -3 | -2
COc1ccc(OCC(=O)N/N=C/C=C/c2ccccc2)cc1 | 8 | -6 | / | -2 | /
COc1ccc2c(c1)CCN=C2Cc1ccc(OC)c(OC)c1 | 7 | -5 | / | -1 | /
Cc1ccccc1C(=O)O/N=C/c1c(N2CCOCC2)n(C)c2ccccc12 | -1 | 23*[artifact] | -4 | 1 | 13
COc1cccc(NC(=O)c2cn(C)c(=O)c3cc(OC)c(OC)cc23)c1 | -1 | / | 28* | -2 | -29
CC1(C)C2CCC1(C)C1(C2)NC(=O)c2ccccc2O1 (stereo not given) | -1 | -4 | / | 0 | /
Cc1ccc(C(=O)Nc2ccccc2C(=O)N2CCOCC2)cc1[N+](=O)[O-] | -4 | -5 | / | 1 | /
Cc1ccc(S(=O)(=O)N2CC3(C)CN(S(=O)(=O)c4ccc(C)cc4)CC(C)(C2)C3=O)cc1 | 0 | / | -6 | -2 | 26
COc1ccc(/C=C/c2nnc(NC(=O)CSc3ccc(Cl)cc3)s2)cc1 | -19 | 2 | / | -2 | /
COc1ccc(N2C(=O)CC2(C#N)c2ccc(OCc3ccccc3)cc2)cc1 (stereo not given) | 5 | -7 | / | 1 | /
COc1ccc(Nc2nc(N)nc(CSc3nnc(C)s3)n2)cc1 | -11 | / | -2 | 0 | -29
CCCc1nn(-c2cc(Cl)ccc2OC)c2c1C(=O)CCC2 | -5 | / | 59* | 1 | -23
COc1ccc(CCNC(=O)CC2SC(=NCCc3ccccc3)NC2=O)cc1 (stereo not given) | 4 | -4 | / | 0 | /
Cc1cc(C)n(CCc2nc3c4ccccc4n(CC#N)c(=O)n3n2)n1 | -13 | 0 | 29* | 0 | -24
CC(=O)Nc1ccc(NC(=O)/C(Cl)=C/c2ccccc2)cc1 | 2 | 2 | 35* | 0 | 6
O=C(Nc1ccccn1)Nc1cccs1 | 2 | 0 | 133* | 0 | 15
SMILES | GALR2 antag | Phagocyt inh | S1P2 ag | GALR2 agonist | S1P2 blocker
Cc1ccc2c(c1)N(C(=O)CCC(=O)O)CCO2 | 4 | -3 | / | -1 | /
COc1cc2c(cc1OC)C(c1ccc(-c3cc(Cl)ccc3Cl)o1)=NCC2 | -9 | -1 | 39* | 0 | -55
CCOC(=O)Nc1ccc2c(c1)N(C(=O)CN1CCN(C)CC1)c1ccccc1S2 | 1 | -1 | 2 | -1 | -5
CCCCC(CC)Cn1c(N)c(C#N)c2nc3ccccc3nc21 (stereo not given) | -15 | 0 | 50* | 35* | -61
COCCNC(=O)CN1CCN(C(c2ccccc2)c2ccccc2)CC1 | 5 | 0 | 55* | -3 | 9
O=C(NCc1ccco1)c1cc2ccc(O)cc2oc1=O | -70 | 0 | 82* | 145* | -174
O=C(CSc1nnc(-c2cccnc2)o1)Oc1ccccc1 | -3 | 26*[artifact] | -2 | -2 | 2
CCOc1ccc(OCC)c(NC(=O)CSc2nc3c(c(=O)n(C)c(=O)n3C)n2C(C)C)c1 | -1 | 1 | 26* | 0 | -38
CCCN(CC1CC1)c1nc(N)c(C#N)c(CC#N)c1C#N | -8 | -2 | 16* | -1 | -35
N#Cc1c(NCCN)nc(-c2ccco2)c2c1CCCC2 | -12 | -2 | 20* | 6 | -47
Cc1ccc2sc(NC(=O)c3ccc(N4C(=O)CCC4=O)cc3)nc2c1C | -3 | / | / | 6.7* | /
O=C(CSc1nnc(-c2ccncc2)o1)Oc1ccccc1 | 0 | -1 | -1 | -1 | 9
Cc1ccc(CNC(=O)c2ccc(N3CCCC3=O)cc2)cc1 | 7 | -4 | -2 | -2 | 6
CCc1cccc2sc(NC(=O)c3ccc(N4C(=O)CCC4=O)cc3)nc12 | 4 | / | / | 0 | /
Cc1cc(C(=O)N/N=C/c2cc(Cl)cc([N+](=O)[O-])c2O)c2ccccc2n1 | -13 | -11 | / | -2 | /
CCCCCCN(C(=O)CCCCCN1C(=O)NC(c2ccc(Cl)cc2)C(C(=O)OCc2ccccc2)=C1C)C(C(=O)NCCCC)c1ccc(OCC(=O)OC)c(C(=O)OC)c1 (stereo not given) | -3 | / | / | 0 | /
O=C1c2cccc3c(N4CCCCC4)ccc(c23)C(=O)N1c1ccccn1 | 13 | 1 | -8 | -1 | 39
O=C(CC1CCCC1)Nc1ccc2c(c1)CCC2 | 2 | / | -7 | -4 | -3
COc1cc(-c2nnc3sc(C4CCCCC4)nn23)cc(OC)c1OC | -9 | 0 | 20* | 2 | -21
S=C(c1ccc(-c2ccccc2Cl)o1)N1CCCCC1 | -6 | -14 | / | -1 | /
CCN(CC)c1ccc(-c2nn3c(-c4ccccc4OC)nnc3s2)cc1 | 11 | 4 | 4 | 6.8* | 3
COC(=O)COC(=O)c1ccc(-n2nnnc2SC)cc1 | 5 | 1 | -3 | -2 | 25
N#C/C(=C\c1cn(-c2ccccc2)nc1-c1cc2ccccc2o1)c1nc2ccccc2[nH]1 | 20 | / | / | 2 | /
COc1ccc(/C=N/Nc2snc(SC)c2C#N)cc1OC | 18 | -3 | -6 | 5.1* | -12
Cc1cc(SCC#N)n2nc(C)c(-c3ccc(Cl)cc3)c2n1 | -2 | 0 | 39* | 0 | -35
SMILES | GALR2 antag | Phagocyt inh | S1P2 ag | GALR2 agonist | S1P2 blocker
COc1cc2nc(SCc3ccc(C(F)(F)F)cc3)n(Cc3cccs3)c(=N)c2cc1OC | 2 | -1 | 16* | -2 | 10
Cc1ccc(CSc2nnc(-c3ccco3)n2N)cc1 | -5 | -2 | 26* | -3 | 6
COc1cccc(-c2nnc3sc(C4CCCCC4)nn23)c1 | -13 | 1 | -4 | 1 | -10
CCCCc1c(CCC)c(=N)c2ccccc2n1C | -10 | / | -1 | -1 | 21
CCN(CC)S(=O)(=O)c1ccc(C)c(NC(=O)CSc2nc3ccc(C)cc3[nH]2)c1 | 10 | / | / | 0 | /
Cc1ccc(C(C)(C)C)cc1S(=O)(=O)Nc1cccc(S(=O)(=O)NC2=NCCC2)c1 | 0 | / | / | 0 | /
CCSc1ccc(-c2nn(-c3ccccc3)cc2/C=C(/C#N)C(=O)NCCCOC)cc1 | 0 | -10 | / | 5.9* | /
